{"source": "PubChem BioAssay AID1003", "about": "(National Center for Advancing Translational Sciences (NCATS), 2008)", "note": "Activity calls are given as the source filed them.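 How the source made its calls: active means compounds that block the bacterial enzyme AmpC beta-lactamase with detergent present and have a measured Ki; inactive means the rest.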"}
{"target": "Beta-lactamase (Escherichia coli (strain K12)) (UniProt P00811)", "sequence (P00811 whole entry, looked up)": "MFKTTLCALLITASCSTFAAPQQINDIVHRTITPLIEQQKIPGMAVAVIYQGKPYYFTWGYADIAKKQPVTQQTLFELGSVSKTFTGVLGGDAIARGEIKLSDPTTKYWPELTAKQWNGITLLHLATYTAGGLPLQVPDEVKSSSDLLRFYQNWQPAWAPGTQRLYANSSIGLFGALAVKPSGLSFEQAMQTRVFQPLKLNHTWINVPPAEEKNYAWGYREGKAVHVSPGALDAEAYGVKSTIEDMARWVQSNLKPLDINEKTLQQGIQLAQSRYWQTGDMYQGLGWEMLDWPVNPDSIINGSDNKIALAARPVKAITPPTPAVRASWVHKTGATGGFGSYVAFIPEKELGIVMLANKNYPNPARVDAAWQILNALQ", "assay": "Confirmation Cuvette-Based Assay for Inhibitors of AmpC Beta-Lactamase (assay with detergent)", "conditions": "purified AmpC, nitrocefin hydrolysis absorbance, 0.01% Triton", "description": "NIH Molecular Libraries Screening Centers Network [MLSCN] NIH Chemical Genomics Center [NCGC] MLSCN Grant: MH079825-01 Assay Provider: Shoichet, Brian K. This aggregation profiling approach exploits the sensitivity of aggregate formation to detergent. Inhibition of b-lactamase is measured in the presence and absence of 0.01% Triton X-100 (Feng 2007). This particular assay is a confirmation of previous qHTS (Inglese, 2006), Pubchem AID 584, assay with presence of 0.01% Triton X-100. For a related assay without detergent, see AID 585. Compounds that inhibit only in the absence of detergent are considered likely promiscuous aggregators. This confirmation assay is a cuvette-based screen of an oxadiazole carbamate series which is an expansion around docking hit Pubchem SID 4244870.\nReactions were performed in methylacrylate cuvettes in 1 mL of reaction volume. The beta-lactamase assay contained 1 nM AmpC beta-lactamase, 200 uM Nitrocefin and varying amounts of Triton X-100 (either 0.00002% or 0.1%). Compound and enzyme were incubated for 5 minutes before the reaction was initiated by addition of substrate. Nitrocefin hydrolysis was monitored as an increase in absorption at 482 nm on an Agilent 8453 UV-visible spectrophotometer at room temperature."}
{"smiles": "O=C(O)c1ccc2c(c1)C(=O)N([C@H](Cc1cccc3ccccc13)C(=O)O)C2=O", "Ki": "5 µM (active)"}
{"smiles": "O=C(O)c1ccc2c(c1)C(=O)N([C@H](Cc1ccc3ccccc3c1)C(=O)O)C2=O", "Ki": "14 µM (active)"}
{"smiles": "CC(C)(C)c1ccc(C[C@H](C(=O)O)N2C(=O)c3ccc(C(=O)O)cc3C2=O)cc1", "Ki": "11 µM (active)"}
{"smiles": "Cc1ccc(C[C@H](C(=O)O)N2C(=O)c3ccc(C(=O)O)cc3C2=O)c(C)c1", "Ki": "17 µM (active)"}
{"smiles": "O=C(O)c1ccc2c(c1)C(=O)N([C@H](Cc1c3ccccc3cc3ccccc13)C(=O)O)C2=O", "Ki": "12 µM (active)"}
{"smiles": "O=C(O)c1ccc2c(c1)C(=O)N([C@H](Cc1c[nH]c3ccccc13)C(=O)O)C2=O", "Ki": "17 µM (active)"}
{"smiles": "O=C(O)c1ccc2c(c1)C(=O)N([C@H](Cc1ccc(-c3ccccc3)cc1)C(=O)O)C2=O", "Ki": "15 µM (active)"}
{"smiles": "Cn1cc(C[C@H](C(=O)O)N2C(=O)c3ccc(C(=O)O)cc3C2=O)c2ccccc21", "Ki": "17 µM (active)"}
